Compound activity (PubChem)
A549 viability: A549 cytotoxicity, counter-screen for Nrf2 inhibitors. A549 ARE-Fluc cells, CellTiter-Fluor viability, 18-24 h. Potency, µM (top dose mostly 46 µM), for inactives: at the top dose activity change, negative = cytotoxicity, usual class: inhibitors. hit rate 0.16% among 390,000; note: potency is the fitted concentration of half-maximal effect
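Cytotoxicity counterscreen: CellTiter-Fluor fluorescence was measured in A549 ARE_Fluc cells after 18-24 h of compound exposure in a concentration series. The subsequent BugLite luminescent read reports ARE-luciferase activity.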
Nrf2 inh: inhibitors of Nrf2 signaling. A549 ARE-Fluc reporter, luciferase luminescence, 18-24 h. Potency, µM (series often up to 46 µM), without a hit: at the highest dose activity change, negative = inhibition, most hits filed as inhibitors. hit rate 2.1% among 360,000. AID 504444; note: potency is the fitted concentration of half-maximal effect; nearly all actives have a fitted effect of over 60% in size
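Quantitative HTS in A549 cells stably bearing an antioxidant response element-firefly luciferase construct. Inhibition of Nrf2-driven transcription was scored by luminescence after 18-24 h of compound exposure at 37 °C.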
Giardia killer: kills Giardia lamblia; Giardia lamblia trophozoite viability; hit rate 0.15% among 340,000; activity change, % at 7.66 µM, hits read low; in the data active = activity change below about -80%; inconclusive = between about -30% and that limit;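 note: parasites exposed to compound for two days anaerobically before the ATP read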
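ATP-content bioluminescence gauges trophozoite survival. Cells (100/well) receive compound and incubate anaerobically for 48 hrs at 37 deg C; detection reagent follows for 15-30 min at room temperature.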
KB-V1 MDR tox: kills drug-selected multidrug resistant KB-V1 cells; Potency, µM (highest dose often 46.1 µM), actives largely listed as cytotoxic; KB-V1 MDR cells viability, CellTiter-Glo, 72 h; hit rate 3.4% among 400,000; note: potency is the fitted concentration of half-maximal effect; nearly all actives have a fitted effect of over 60% in size
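KB-V1 MDR subline cells in DMEM (phenol-red free, 10% FBS) exposed to compounds in qHTS concentration series for 72 h at 37 degrees C. Viability read by CellTiter-Glo luminescence; concentration-effect curves fitted after normalization and correction.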
KB-3-1 cytotox: kills parental KB-3-1 adenocarcinoma cells; Potency, µM (highest dose often 46.1 µM), most hits filed as cytotoxic; KB-3-1 viability, CellTiter-Glo ATP luminescence, 72 h; hit rate 1.4% among 400,000; note: potency is the fitted concentration of half-maximal effect; nearly all actives have a fitted effect of over 60% in size
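72 h, 37 °C compound treatment of KB-3-1 parental cells; CellTiter-Glo added, 10 min, luminescence read. Data corrected against DMSO-only plates and normalized before curve fitting.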
PI4K2A inh: PI4K2A (human) kinase inhibition | activity change, negative = inhibition, % at 76.9 µM | Q9BTU6 | purified PI4K2A, ADP-Glo luminescence, 1 h; stronger effect = lower value | hit rate 0.13% among 420,000; in the data active = activity change below about -50%; inconclusive = mostly about -30% to -49%;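 note: -100% = wells without enzyme as full effect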
Target sequence (Q9BTU6 whole entry, looked up): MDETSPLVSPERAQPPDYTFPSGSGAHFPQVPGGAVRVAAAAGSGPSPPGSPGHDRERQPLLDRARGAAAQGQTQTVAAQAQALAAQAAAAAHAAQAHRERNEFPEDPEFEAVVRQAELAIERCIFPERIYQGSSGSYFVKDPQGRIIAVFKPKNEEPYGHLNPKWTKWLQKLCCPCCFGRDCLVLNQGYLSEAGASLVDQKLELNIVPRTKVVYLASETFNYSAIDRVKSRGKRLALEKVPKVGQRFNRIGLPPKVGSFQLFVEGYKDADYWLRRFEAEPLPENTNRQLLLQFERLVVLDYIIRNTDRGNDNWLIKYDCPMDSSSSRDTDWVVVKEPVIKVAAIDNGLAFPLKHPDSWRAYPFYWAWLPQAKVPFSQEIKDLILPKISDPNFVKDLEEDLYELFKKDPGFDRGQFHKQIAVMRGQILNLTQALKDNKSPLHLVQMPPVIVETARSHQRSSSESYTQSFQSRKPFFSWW
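Compounds are screened against recombinant PI4K2A using PI as substrate and ATP, the latter dispensed at 300 microM. Reactions run one hour at ambient temperature before ADP-Glo detection; full inhibition defined by wells lacking enzyme.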
* marks the source's active call; other numbers are inactive results; i = inactive; ? = inconclusive; nt = not tested or not shown. Rows were chosen to be rich in hits. Some 5.7% of all compounds tested hit in one or more screens of this group. Unless noted, calls come from the whole dose curve; as a rule, active = well fitted curve in the direction sought with a large enough effect; inconclusive = small, poorly fitted or top-dose-only effect, or another doubt; inactive = no such curve, though single readings can be large; an effect the other way counts as inactive or inconclusive. Unless noted, % is set by controls: 0 for no effect and ±100 for the full control effect.

SMILES	A549 viability	Nrf2 inh	Giardia killer	KB-V1 MDR tox	KB-3-1 cytotox	PI4K2A inh
O=c1/c(=C/c2ccccn2)sc2n1CN(c1ccccc1)CN=2	1%	-3%	-19	i	i	-13
Cc1ccc(-c2cc(-c3nnc(SCC(=O)Nc4ccc(OCc5ccccc5)cc4)n3N)[nH]n2)cc1	nt	nt	nt	nt	nt	0
O=C(Nc1cccc2ccccc12)c1ccc([N+](=O)[O-])s1	1%	-19%	-89*	i	i	0
CC(=O)c1c(C)[nH]c(C(=O)Nc2nc(-c3ccc(-c4ccccc4)cc3)cs2)c1C	?	23µM*	-11	21µM*	15µM*	-5
Cc1ccc(CSC2=Nc3ccccc3C3=NC(CCC(=O)NCCc4ccccc4)C(=O)N23)cc1 (configuration not stated)	3%	nt	nt	i	i	1
CCOC(=O)c1c(C)[nH]c(C(=O)COC(=O)c2oc3ccccc3c2C)c1C	-8%	-13%	0	i	?	-4
CCN1CCN(c2nc(SC)nc3sc4c(c23)CC(C)(C)OC4)CC1	-1%	12%	14	8.2µM*	i	-5
Cc1cc(C(=O)N/N=C/c2ccc([N+](=O)[O-])s2)c2ccccc2n1	?	?	-95*	i	?	1
CCCCNC(=O)c1sc2nc(C)cc(COC)c2c1-n1cccc1	-4%	?	-2	5.2µM*	i	2
COc1ccc(C(=O)Nc2ccccc2C(=O)NCc2ccco2)cc1OC	-9%	4%	12	?	i	1
Cc1ccccc1N1CC(c2nc3ccccc3n2Cc2ccc(Br)cc2)CC1=O (configuration not stated)	2%	-13%	nt	i	?	-2
COc1ccc(/C=C\C(=O)c2c(O)ccc3c(C)cc(=O)oc23)cc1OC	-9%	nt	5	21µM*	16µM*	-17
O=C(c1cc(N2C(=O)C3C4CCC(C4)C3C2=O)ccc1Cl)N1CCN(c2ccc(F)cc2)CC1 (configuration not stated)	1%	?	1	2.6µM*	?	0
O=C(OCCN1CCN(C2CN(Cc3cn(Cc4ccc([N+](=O)[O-])cc4)nn3)S(=O)(=O)C2)CC1)c1cc2ccccc2o1 (configuration not stated)	nt	nt	nt	nt	nt	1
COc1ccc(NC(=S)NCc2ccccc2Cl)c(OC)c1	0%	23µM*	0	?	i	2
O=C(/C=C/c1ccco1)Nc1cccnc1	-14%	?	-20	i	i	4
COc1ccc(-n2c(COc3ccc(C)cc3)nnc2SCc2ccc(C#N)cc2)cc1	-19%	?	7	6.5µM*	i	2
CCCCN(CCCC)c1nc(OC)nc(-n2nnc(C(C)=O)c2C)n1	-21%	-27%	-4	i	i	5
COc1ccc(N2CCN(C(=O)CSc3nc4nc(C)cc(C)n4n3)CC2)cc1	10%	-2%	-5	21µM*	i	-3
Cc1c(Cl)cccc1-n1ncc(C(=O)Nc2ccc(F)cc2F)c1C1CCN(C(=O)OC(C)(C)C)CC1	-11%	26µM*	nt	?	i	2
CCc1ccc(NC(=O)C(=O)c2ccccc2NC(C)=O)cc1	0%	-15%	-2	23µM*	i	1
Cc1ccc(C(=O)NCC2CCCN2S(=O)(=O)c2ccc(C)cc2)cc1 (configuration not stated)	-4%	8%	-24	i	i	-4
CC(C)(C)OC(=O)N1CCC(c2c(C(=O)Nc3ccc4c(c3)OCCO4)cnn2-c2ccc(F)cc2F)CC1	?	-11%	nt	i	i	1
O=C(NCc1ccccc1Cl)c1ccc2c(c1)N(Cc1ccccc1)C(=O)c1ccccc1S2	13%	nt	nt	nt	nt	-3
CC(C)=CC([C@]12C[C@H](CO)N[C@@H]1Nc1ccccc12)S(=O)(=O)c1ccccc1 (some centres not stated)	nt	nt	nt	nt	nt	-2
SMILES	A549 viability	Nrf2 inh	Giardia killer	KB-V1 MDR tox	KB-3-1 cytotox	PI4K2A inh
CCOC(=O)[C@]12CCCC=C1N(CCC1=CCCCC1)C(=O)[C@H](CC(=O)NCC1CCCCC1)C2	nt	nt	nt	15µM*	16µM*	-1
Cc1cccc(NC(=O)c2sc3nc4c(cc3c2N)CN(Cc2ccccc2)CC4)c1	0%	19%	nt	i	i	-2
COc1ccccc1CC(=O)NC1CCCCCC1	1%	0%	2	i	i	0
Cc1ccc(NC(=O)c2cc(-c3ccccc3)nn2-c2ccccc2)cc1	5%	-22%	15	21µM*	?	-1
COC(=O)[C@]12C[C@H](CC(=O)NCCCCc3ccccc3)C(=O)N(Cc3ccccc3)C1=C[C@H](COCc1ccccc1)O[C@@H]2C	nt	nt	nt	nt	nt	2
CCOC(=O)/C(=C/C=C/c1ccccc1)NC(=O)c1ccccc1	-4%	-10%	23	i	i	-12
O=C(Nc1sc2c(c1C(=O)O)CCCCC2)c1ccccc1F	?	?	-3	i	12µM*	-3
COc1ccc(-c2cnc3c(NC=O)cc(-c4ccoc4)cn23)cc1OC	nt	nt	nt	?	?	-18
C/C(=N\Nc1cc(-c2ccccc2)nc(-c2ccc(Br)cc2)n1)c1cccc(N)c1	-22%	4%	2	15µM*	i	7
COC(=O)[C@]12CCCCC=C1N(CCc1ccc(OC)c(OC)c1)C(=O)[C@H](CC(=O)NCc1cccc(C(F)(F)F)c1)C2	nt	nt	nt	15µM*	?	-3
Cc1ccc(-c2oc3ccccc3c(=O)c2O)cc1	-5%	2%	41	?	21µM*	0
O=C1c2ccccc2-c2cccnc21	3%	1%	31	i	i	0
COc1ccc(CCNC(=O)C(=O)NCC(c2ccco2)S(=O)(=O)c2ccccc2)cc1OC (configuration not stated)	0%	nt	nt	nt	nt	4
CCOC(=O)c1c(C)[nH]c(C)c1S(=O)(=O)N(C)CC(=O)N1CCN(c2cccc(Cl)c2)CC1	14%	nt	nt	?	i	0
O=C(CSc1nc2ccccc2nc1N1CCCCC1)N1CCN(S(=O)(=O)c2cc(Cl)ccc2Cl)CC1	nt	nt	nt	nt	nt	19
CC(C)(C)c1ccc2c(c1)OC(C(=O)N/N=C\c1ccncc1)CO2 (configuration not stated)	-1%	-20%	10	?	?	-9
Cc1cc(-c2ccccc2)nc(N/N=C/c2ccccc2)n1	2%	?	0	i	i	-5
Cc1ccc(NC(=O)C2CCN(S(=O)(=O)c3ccc4c(c3)CCCC(=O)N4)CC2)cc1N(C)C	-4%	?	-2	i	i	-3
CC1C(=O)Nc2ccc(S(=O)(=O)N3CCN(c4cccc(C(F)(F)F)c4)CC3)cc2NC1=O (configuration not stated)	?	8.2µM*	-9	?	i	-4
CC(C)Cn1c(/C=N/Nc2nc3ccccc3[nH]2)nc2ccccc21	-4%	7.3µM*	-14	?	16µM*	1
Nc1c(C(=O)NCc2ccco2)c2nc3ccccc3nc2n1CCc1ccc(F)cc1	-6%	?	-16	16µM*	i	?
